LmPK inhibitor = inhibitors of Leishmania mexicana pyruvate kinase; purified LmPK, Kinase-Glo ATP luminescence, 1 h; Potency, µM (titrated, usually from 57.5 µM), hits mostly inhibitors; 290,000 tested, 0.37% active
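Screened at intermediate enzyme activity to detect both inhibitors and activators: LmPK at 0.1 nM, with a 0.5 nM enzyme column as activation reference. PEP 0.5 mM, ADP 0.1 mM; ATP detected by luminescence after 1 h.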
Giardia FBPA inh = Giardia lamblia aldolase inhibition. A8B2U2. purified Giardia FBPA. Potency, µM (highest dose often 59.6 µM), usual class: inhibitors. 290,000 tested, 0.71% active. AID 2451; note: nearly all actives have a fitted effect of over 55% in size
Target sequence (A8B2U2 whole entry, looked up): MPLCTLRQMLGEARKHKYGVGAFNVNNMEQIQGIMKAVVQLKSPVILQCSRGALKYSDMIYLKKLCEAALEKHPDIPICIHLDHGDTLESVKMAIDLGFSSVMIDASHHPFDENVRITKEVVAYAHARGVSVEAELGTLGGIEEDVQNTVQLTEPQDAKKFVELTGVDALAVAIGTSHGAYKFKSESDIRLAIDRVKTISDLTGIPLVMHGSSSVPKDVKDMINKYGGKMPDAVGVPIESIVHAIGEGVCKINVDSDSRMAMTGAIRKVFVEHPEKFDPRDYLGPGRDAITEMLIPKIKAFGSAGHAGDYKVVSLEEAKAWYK
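40 nM FBPA preincubated 10 min at RT with compound (up to 57.5 uM final), then substrate plus GAPDH/TPI/NAD/arsenate coupling and diaphorase/resazurin added. Fluorescence read after 20 min at RT, 525/598 nm.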
Sm TGR inh = inhibitors of Schistosoma mansoni thioredoxin glutathione reductase; 360,000 tested, 3% active; Q962Y6; Potency, µM (series often up to 114 µM), most hits filed as inhibitors; purified TGR, DTNB reduction, TNB absorbance 405 nm; AID 485364; note: nearly all actives have a fitted effect of over 60% in size
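First, TGR (20 nM dispensed) and NADPH were mixed with compound. Second, a 15 min room-temperature incubation followed. Third, further NADPH and then DTNB were added to start the reaction. Finally, TNB absorbance was monitored kinetically.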
TbPYK inhibitor = blocks Trypanosoma brucei pyruvate kinase. Q57TT1. TbPYK enzyme, Kinase-Glo Plus ATP luminescence, 45 min. 410,000 tested, 0.12% active. Potency, µM (highest dose often 76.8 µM), usual class: inhibitors; note: nearly all actives have a fitted effect of over 50% in size
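Screened from lowest to highest concentration, compounds were pinned into TbPYK/substrate mixtures, and ADP (130 uM final) was added. Plates sat at room temperature for 45 min prior to Kinase-Glo Plus detection by luminescence.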
Cycloheximide cs = counter-screen hit for Shiga toxin inhibitors, cycloheximide; cell reporter, cycloheximide protein synthesis inhibition counterscreen; 300,000 tested, 12% active; AID 2314; max response, %; in the data active = max response mostly above about 13%, no sharp cut-off; inactive = mostly below about 14%; note: read at 38.3 µM for the half of the compounds with a filed dose
Shiga inhibitor = blocks Shiga toxin action in Vero cells | Vero cells, Shiga toxin protein synthesis inhibition reporter | inhibition, % at 38.7 µM | 290,000 tested, 9.2% active; in the data active = inhibition mostly above about 28%, no sharp cut-off; inactive = mostly below about 43%
Numbers stand for hits; [ ] = remark or other dose. The entries come from a sample that favours hits as a whole. Unless noted, calls come from the whole dose curve; as a rule, active = well fitted curve in the direction sought with a large enough effect; inconclusive = small, poorly fitted or top-dose-only effect, or another doubt; inactive = no such curve, though single readings can be large; an effect the other way counts as inactive or inconclusive.

`COc1ccccc1OCCCn1cc(C(=O)c2ccco2)c2ccccc21` gave LmPK inhibitor inactive, Giardia FBPA inh inactive, Sm TGR inh inactive, TbPYK inhibitor inactive, Cycloheximide cs 35 and Shiga inhibitor 143.
Screening O=C(NCCc1ccccc1Cl)c1ccc(Cn2c(=O)c3cccn3c3cccnc32)cc1 returned Sm TGR inh inactive and TbPYK inhibitor inactive.
Screening O=C(CCS(=O)(=O)c1ccccc1)N(Cc1cccnc1)c1nc2ccc(F)cc2s1 returned Sm TGR inh 0.89µM and TbPYK inhibitor inactive.
Cc1ccc(C(=O)N2CCCC(CCC(=O)NCc3ccccc3F)C2)cn1 (stereo not drawn) was read as LmPK inhibitor inactive, Sm TGR inh inactive, TbPYK inhibitor inactive, Cycloheximide cs 21 and Shiga inhibitor inactive.
For CCOc1cc(/C=C2\C(=N)N3N=C(S(=O)(=O)CC)SC3=NC2=O)ccc1OC(=O)c1ccco1 the results were LmPK inhibitor inactive, Sm TGR inh inactive, TbPYK inhibitor inactive, Cycloheximide cs inactive and Shiga inhibitor inactive.
Screening COCc1cc(CN2CCCC2)c(O)c2ncccc12 returned LmPK inhibitor inactive, Giardia FBPA inh inconclusive, Sm TGR inh inconclusive, TbPYK inhibitor inactive, Cycloheximide cs inactive and Shiga inhibitor inactive.
`O=C(Nc1ncc([N+](=O)[O-])s1)c1ccco1` gave LmPK inhibitor inconclusive, Sm TGR inh inactive, TbPYK inhibitor inactive, Cycloheximide cs 37 and Shiga inhibitor 68.
Screening CCOC(=O)CCc1c(C)nc2cc(-c3cc(OC)cc(OC)c3)[nH]n2c1=O returned Sm TGR inh inactive and TbPYK inhibitor inactive.
For O=C(COc1ccc(Cl)cc1)Nc1ncc([N+](=O)[O-])s1 the results were LmPK inhibitor inactive, Giardia FBPA inh inactive, Sm TGR inh inactive, TbPYK inhibitor inactive, Cycloheximide cs 48 and Shiga inhibitor 147.
`COc1ccccc1C(=O)COC(=O)c1ccc(N(C)C)cc1` gave LmPK inhibitor inactive, Giardia FBPA inh inactive, Sm TGR inh inactive, TbPYK inhibitor inactive, Cycloheximide cs 35 and Shiga inhibitor 94.
`Cc1c(CCO)c(=O)[nH]n1C(=O)c1ccc(F)cc1` gave LmPK inhibitor inactive, Giardia FBPA inh inactive, Sm TGR inh inactive, TbPYK inhibitor inactive, Cycloheximide cs 24 and Shiga inhibitor 65.
For O=C(CCSc1ccccn1)Nc1ccc(Br)cc1 the results were LmPK inhibitor inactive, Giardia FBPA inh inactive, Sm TGR inh inactive, TbPYK inhibitor inactive, Cycloheximide cs 49.1 and Shiga inhibitor 101.4.
`Cc1ccc(C2c3[nH]c4ccccc4c3CCN2C(=O)CCc2ccccc2)cc1` (stereo not drawn) gave Sm TGR inh inactive and TbPYK inhibitor inactive.
For COc1ccc(Cn2c(CNS(=O)(=O)c3ccc(Cl)s3)nc3cccnc32)cc1 the results were Sm TGR inh inactive and TbPYK inhibitor inactive.
`O=C(NNC(=O)c1sc2cccc(Cl)c2c1Cl)NC1CCCCC1` gave LmPK inhibitor inactive, Giardia FBPA inh inactive, Sm TGR inh inactive, TbPYK inhibitor inactive, Cycloheximide cs inactive and Shiga inhibitor inactive.
`CCCCCCn1cnc2c(c1=O)c1nc3ccccc3nc1n2/N=C/c1ccco1` gave LmPK inhibitor inactive, Giardia FBPA inh inactive, Sm TGR inh 14µM, TbPYK inhibitor inactive, Cycloheximide cs inactive and Shiga inhibitor inactive.
`Clc1cccc(CSc2ccc(-c3ccco3)nn2)c1` gave LmPK inhibitor inactive, Giardia FBPA inh inactive, Sm TGR inh 7.1µM, TbPYK inhibitor inactive, Cycloheximide cs 31 and Shiga inhibitor 61.
Screening N#Cc1c(NC(=O)CS(=O)(=O)c2ccc(Cl)cc2)sc2c1CCCCC2 returned Sm TGR inh inactive and TbPYK inhibitor inactive[15.4 µM].
`CCOC(=O)c1csc(NC(=O)c2ccc(OCC)cc2)n1` gave LmPK inhibitor inactive, Giardia FBPA inh inactive, Sm TGR inh inactive, TbPYK inhibitor inactive, Cycloheximide cs 38 and Shiga inhibitor 95.
O=C(c1ccc(O)cc1)c1ccc(O)cc1O was read as LmPK inhibitor inactive, Giardia FBPA inh inactive, Sm TGR inh inactive, TbPYK inhibitor inactive, Cycloheximide cs inactive and Shiga inhibitor inactive.
Screening COc1ccc(S(=O)(=O)NCCSCc2ccco2)cc1 returned LmPK inhibitor inactive, Giardia FBPA inh inactive, Sm TGR inh 25µM, TbPYK inhibitor inactive, Cycloheximide cs inactive and Shiga inhibitor inactive.
Screening Cc1ccc(NC(=O)c2ccc(OC(=O)COc3cccc(Cl)c3)cc2)cc1 returned LmPK inhibitor inactive, Giardia FBPA inh inactive, Sm TGR inh inactive, TbPYK inhibitor inactive, Cycloheximide cs 36 and Shiga inhibitor 51.
CCCc1ccc(OC(=O)c2ccc(O)cc2Cl)cc1 was read as LmPK inhibitor inactive, Giardia FBPA inh inactive, Sm TGR inh inactive, TbPYK inhibitor inactive, Cycloheximide cs 39.9 and Shiga inhibitor 96.1.
CC(C)c1ccc(C2c3c(oc4ccc(Cl)cc4c3=O)C(=O)N2CCCN2CCOCC2)cc1 (stereo not drawn) was read as Sm TGR inh inactive and TbPYK inhibitor inactive.
COc1ccc(C#Cc2cccc(-c3nc(C(=O)NCc4ccc(Oc5ccccc5)cc4)cc4c3[C@@H](CCO)N(S(=O)C(C)(C)C)C4)c2)cc1OC (stereo partly drawn) was read as TbPYK inhibitor inactive.
`Oc1c(CN2CCCCC2)cc(COCc2ccccc2)c2cccnc12` gave LmPK inhibitor inactive, Giardia FBPA inh inactive, Sm TGR inh 35.5µM, TbPYK inhibitor inactive, Cycloheximide cs 16.9 and Shiga inhibitor inactive.
Screening CCOc1cc(/C=N/Nc2cccc(C(=O)O)c2)ccc1OC(=O)c1ccccc1 returned LmPK inhibitor inactive, Giardia FBPA inh inactive, TbPYK inhibitor inactive, Cycloheximide cs 61.5 and Shiga inhibitor 185.7.
Screening OCc1cn(-c2ccccc2)nc1-c1ccc(-c2nn(-c3ccccc3)cc2CO)cc1 returned LmPK inhibitor inactive, Giardia FBPA inh inactive, Sm TGR inh inactive, TbPYK inhibitor inactive, Cycloheximide cs inactive and Shiga inhibitor inactive.
Screening Cc1ccc(N2C(=O)C3C(C2=O)C(C(=O)c2ccc(Cl)cc2)N2CCCC32)cc1 (stereo not drawn) returned LmPK inhibitor inactive, Giardia FBPA inh inactive, Sm TGR inh 28.2µM, TbPYK inhibitor inactive, Cycloheximide cs inactive and Shiga inhibitor inactive.
Cc1ccc2nc(Cl)c3cc(C(=O)N(C)C4CCCCC4)sc3c2c1 was read as Sm TGR inh inactive and TbPYK inhibitor inactive.
For O=[N+]([O-])c1ccccc1OCCOc1ccccc1[N+](=O)[O-] the results were LmPK inhibitor inactive, Giardia FBPA inh inactive, Sm TGR inh inactive, TbPYK inhibitor inactive, Cycloheximide cs 17.7 and Shiga inhibitor 49.7.
CS(=O)(=O)N(CC(=O)NCc1ccccc1)c1ccc(Cl)cc1 was read as LmPK inhibitor inactive, Giardia FBPA inh inactive, Sm TGR inh inactive, TbPYK inhibitor inactive, Cycloheximide cs inactive and Shiga inhibitor inactive.
